Each structure is given as a SMILES string. About 83,000 compounds went through this panel and 20% of them were active in at least one assay; those are over-represented in the sample as a whole.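 Percent growth is the endpoint: 0 to 100 indicates growth inhibition (40 means 60% inhibition), 0 means no net growth, and negative values indicate cell death.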 Unmarked numbers belong to inactive results. Activity calls are given as the source filed them.

The subject of this assay is HS 578T breast. The assay can be described thus: NCI-60 one-dose screen, 48 h (100 = growth as untreated, 0 = no growth, -100 = all killed). To be noted: 10 µM unless noted. The protocol:
Growth inhibition of the HS 578T human tumor cell line is measured as a screen for anti-cancer activity. Cells are grown in 96 well plates and exposed to the test compound for 48 hours. Compounds are tested at a single concentration, which is 10^-5 M for most compounds. The reported endpoint is percent growth (GI% or GIPRCNT), where numbers from 0 - 100% represent growth inhibition, and numbers from -100% - 0 represent cell death. For example, a value of 40 represents 60% growth inhibition. A value of 0 means no net growth occurred over the course of the experiment. A value of -40 indicates 40% of cells at the beginning of the experiment died by the end of the experiment. A value of -100 means all cells are dead at the end of the experiment.
NCI-60 Human Tumor Cell Lines Screen was performed using the standard one-dose NCI protocol, which is described in more detail at https://dtp.cancer.gov/discovery_development/nci-60/default.htm.
Compounds with GIPRCNT values below 10 were considered active. Activity score was based on GIPRCNT using the following formula: […]
Score is 0 for GIPRCNT values of 100 or above, 50 for GIPRCNT values of 0, and 100 for GIPRCNT values of -100.
In the case of `CN1C(=O)N(c2ccccc2)C2N=C(N/N=C/c3ccccc3)SC21` (stereo not given), the growth was 2.36% (active).
In the case of `CS(=O)(=O)c1ccc(-c2nc3ccccn3c2/C=N/Nc2nc(-c3ccc(Cl)cc3)cs2)cc1`, the growth was 107%.
`COc1ccc(-c2cc(C(=O)N=Nc3c(O)[nH]c4ccccc34)c3ccccc3n2)cc1OC`: the growth was 97%.
Turning to `COc1ccc(-c2nc3ccc(-c4nnc(SCC(=O)Nc5ccc(C(C)=O)cc5)o4)cc3[nH]2)cc1`, the growth was 96.8%.
On to `Nc1cc(-c2c[nH]c3ccc(F)cc23)nc2cc(-c3c[nH]c4ccc(F)cc34)nn12`, for which the growth is 112%.
`CC(C)(C)Nc1nc2c(OCCc3ccccc3)cccn2c1-c1ccc(Cl)cc1`: the growth is 70.3%.
For `CCOC(=O)c1c(Nc2ccccc2)nn2c(N)c(C#N)c(-c3ccc(Cl)cc3)nc12`, the growth was 33.8%.
As to `COc1ccc(CNS(=O)(=O)/N=C2\NC(=O)NC2=C(Cl)Cl)cc1`, the growth was 44%.
Regarding `Nc1cc(-c2c[nH]c3ccc(Cl)cc23)nc2cc(-c3c[nH]c4ccc(Cl)cc34)nn12`, the growth is 74.3%.
The figure for `CN(C)CCCNc1c2ccccc2nc2c1oc1ccc(Cl)cc12` is 47.7%; for `COc1cc2nc(-c3ccc(C)cc3)cc(OCCCNCC3CCCO3)c2cc1OC` (stereo not given) it is 84.3%; for `CS(=O)(=O)c1ccc(-c2nc3ccccn3c2-c2nc3ccc([N+](=O)[O-])cc3[nH]2)cc1` it is 99.7%.
As to `CCCC(=O)NC(c1ccc(N(CC)CC)cc1)c1cc(C)c2cccnc2c1O` (stereo not given), the growth was 50%.
As to `O=C1Nc2ccccc2Oc2ccc(S(=O)(=O)CC3CO3)cc21` (stereo not given), the growth was 60.6%.
As to `Nc1nc(N)c2c(n1)NC(c1ccc(C(F)(F)F)cc1)CC(c1ccc(Nc3nc(NCCO)nc(Nc4ccc(Cl)cc4)n3)cc1)=N2` (stereo not given), the growth is -10.5% (active).
In the case of `CS(=O)(=O)c1ccc(-c2nc3ccccn3c2C=Nc2ccc(Cl)cc2)cc1`, the growth was 104%.
For `Cc1nc(-c2cc3ccccc3oc2=O)ccc1C(=O)/C=C/c1ccc(Cl)c(Cl)c1`, the growth was 90.7%.
As for `COc1ccc(/C=C2\SC(=Nc3cc(C)[nH]n3)NC2=O)cc1`, the growth was 91.4%.
For `COc1ccc(/C=N/NC(=O)c2[nH]c3ccc(Br)cc3c2-c2ccccc2)o1`, the growth is 11.5%.
The figure for `C=CCn1c(SCC(=O)c2ccccc2)nnc1-c1c[nH]c2ccccc12` is 97%; for `Cc1ccc2ccc3ccc(C)nc3c2n1.Cc1ccc2ccc3ccc(C)nc3c2n1.Oc1c(Cl)cc(Cl)c2ccc(CN3CCCCC3)nc12.[Ru]` it is -42.4% (active); for `N[C@@H](Cc1cn(-c2c3ccccc3nc3ccccc23)nn1)C(=O)O` it is 99.8%.
In the case of `CCOC(=O)c1c(NC(=O)c2cccc(C(F)(F)F)c2)sc2cc(O)ccc12`, the growth is 88.1%.
For `COc1cc2cc(Oc3ccc(NC(=O)c4cccc(C(F)(F)F)c4)cc3)c(C)nc2cc1OCCN1CCCCC1`, the growth was 70%.
As to `O=C(N/N=C/c1ccc(Cl)s1)c1[nH]c2ccc(Br)cc2c1-c1ccccc1`, the growth is 27%.
As for `Clc1ccc2c(OCCCN3CCOCC3)c3oc4ccccc4c3nc2c1`, the growth was 38.4%.
Regarding `COc1cc2nc(-c3ccc(Cl)cc3)cc(OCCCNCC3CCCO3)c2cc1OC` (stereo not given), the growth was 76.6%.
Consider `CCCC(=O)NC(c1cccnc1)c1cc(C)c2cccnc2c1O` (stereo not given), for which the growth was 71.8%.
For `CN(C)CCCOc1c2ccc(Cl)cc2nc2c1oc1ccccc12`, the growth is 5.22% (active).
Consider `CC(C)NC(=O)c1cc(-c2ccc(NC(=O)Nc3ccc(N4CCOCC4)c(C(F)(F)F)c3)cc2)nc2cccnc12`, for which the growth is 9.42% (active).
Turning to `O=C(CSc1nnc(-c2ccc3nc(-c4ccc(Cl)cc4)[nH]c3c2)o1)Nc1ccc(C(=O)/C=C/c2ccc(Cl)cc2)cc1`, the growth is 89%.
In the case of `O=C(CSc1nc2sc3c(c2c(=O)n1-c1ccc(Cl)cc1)CCCC3)N/N=C/c1ccc(F)cc1`, the growth is 115%.
The figure for `OC1CCN(CCCOc2c3ccc(Cl)cc3nc3c2oc2ccc(Cl)cc23)CC1` is 20.5%.
On to `Cc1nc2cnc(N)c(C#Cc3cncc(C(=O)Nc4ccc(Cl)c(C(F)(F)F)c4)c3)c2nc1C`, for which the growth is 35.4%.
Turning to `CC(=O)c1ccc(Nc2nc(SC(C)C)nc(-c3ccccc3)c2C#N)cc1`, the growth is 90.6%.
The figure for `COc1ccc(-c2csc(N/N=C/c3c(-c4ccc(S(C)(=O)=O)cc4)nc4ccccn34)n2)cc1` is 118%; for `COc1cccc(COc2ccc(/C=C3/C(=O)Nc4cc(Cl)ccc43)cc2)c1` it is 91%; for `C[C@@H](Nc1c(C#N)cnc2ccc(-c3cnc(N)nc3)cc12)c1ccccc1` it is -13.6% (active).
In the case of `Cn1cc(-c2cc(N)n3nc(-c4cn(C)c5ccc(F)cc45)cc3n2)c2cc(F)ccc21`, the growth is 18.5%.
The figure for `NS(=O)(=O)c1cccc(Nc2nc(SCC(=O)c3ccc([N+](=O)[O-])cc3)nc3ccccc23)c1` is 65.6%.
